In the supplement of paper PMC8007513 one finds growth yield data, which are given here for 20 compounds.

SMILES strings stand for the structures. Counter-ions that a name gives are not always drawn. ± gives the standard error. Among all 1,300 compounds or so, about 75 (6%) showed an effect of 50% or more. Shown is part of a subset that was picked to be rich in strong results.

The assay relates to Trichoderma virens ATCC 9645. Put plainly: growth yield (OD600) relative to untreated control; higher = less growth inhibition. The settings on record: compound concentration: 100 uM. The essentials:
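For each 96-well plate, 100 μl aliquots were prepared with Trichoderma virens ATCC 9645 spores suspended at 15,000 spores ml^−1 in potato dextrose broth. The spores had been harvested from potato dextrose agar plates after 7 days. Library compounds were present at 100 μM final, some wells also receiving a biocide at 200 ng ml^−1, and plates were grown at 30 °C with OD600 read on a BioTek EL800 at 40 h and 72 h. Reported growth, relative to the control lacking both agents, is the mean of duplicate screens.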

`CCCCCC[C@H]1C(=O)O[C@H](C)[C@H](NC(=O)c2cccc(NC=O)c2O)C(=O)O[C@@H](C)[C@@H]1OC(=O)CC(C)C` [Antimycin A]: the growth yield is 27.5 ± 1.1% (40 h) and 49.6 ± 2.6% (72 h).

With `O=C([O-])c1ccccc1-c1c2cc(Br)c(=O)cc-2oc2[c]([Hg+])c([O-])c(Br)cc12.[Na+].[Na+].[OH-]` [Merbromin], the growth yield came to 2.54 ± 0.95% (40 h) and 2.2 ± 0.94% (72 h).

Take `CCCC(C)C1(CC)C(=O)NC(=O)NC1=O` (stereo not given) [Pentobarbital]: the growth yield amounted to 101.3 ± 0.95% (40 h) and 102 ± 1.7% (72 h).

Compound `C#CCN(C)[C@H](C)Cc1ccccc1` [Selegiline hydrochloride] showed a growth yield (40 h) of 102 ± 1.4% and a growth yield (72 h) of 104 ± 5%.

`C[C@@H]1C[C@@H]([C@H](O)CC2CC(=O)NC(=O)C2)C(=O)[C@@H](C)C1` [Cycloheximide]: the growth yield is, setting by setting: (40 h) 46.7 ± 7.3%; (72 h) 75.5 ± 5.5%.

On to `CCN(CC)C(C)C(=O)c1ccccc1` (stereo not given) [Amfepramone hydrochloride], for which the growth yield was 102 ± 3% (40 h) and 99 ± 3.1% (72 h).

For the compound `CC[C@H](C)[C@H]1O[C@]2(C=C[C@@H]1C)C[C@@H]1C[C@@H](C/C=C(\C)[C@@H](O[C@H]3C[C@H](OC)[C@@H](O[C@H]4C[C@H](OC)[C@@H](O)[C@H](C)O4)[C@H](C)O3)[C@@H](C)/C=C/C=C3\CO[C@@H]4[C@H](O)C(C)=C[C@@H](C(=O)O1)[C@]34O)O2.CO[C@H]1C[C@H](O[C@H]2[C@H](C)O[C@@H](O[C@@H]3/C(C)=C/C[C@@H]4C[C@@H](C[C@]5(C=C[C@H](C)[C@@H](C(C)C)O5)O4)OC(=O)[C@@H]4C=C(C)[C@@H](O)[C@H]5OC/C(=C\C=C\[C@@H]3C)[C@]54O)C[C@@H]2OC)O[C@@H](C)[C@@H]1O` [Avermectin B1], the growth yield is, setting by setting: (40 h) 107 ± 5.6%; (72 h) 105 ± 2.3%.

`O=C(CCCN1CCC(n2c(=O)[nH]c3ccccc32)CC1)c1ccc(F)cc1` [Benperidol]: the growth yield by setting is: (40 h) 102 ± 5.2%; (72 h) 99.9 ± 7.2%.

For the compound `COc1cccc(C2(O)CCCCC2CN(C)C)c1` (stereo not given) [Tramadol hydrochloride], the growth yield by setting is: (40 h) 101 ± 1.3%; (72 h) 99.8 ± 2.1%.

In the case of `CCC(=O)O[C@@](Cc1ccccc1)(c1ccccc1)[C@@H](C)CN(C)C` [Levopropoxyphene napsylate], the growth yield is, setting by setting: (40 h) 106 ± 2.9%; (72 h) 103 ± 3.4%.

For the compound `CC(=O)OCC1=C(C(=O)O)N2C(=O)[C@@H](N)[C@H]2SC1` [Cephalosporanic acid, 7-amino], the growth yield reads like this: (40 h) 105 ± 5.7%; (72 h) 107 ± 6.2%.

With `NC(=O)OCCCc1ccccc1` [Phenprobamate], the growth yield reads like this: (40 h) 104 ± 6.3%; (72 h) 101 ± 4.6%.

On to `CC1OC(OC2/C=C/C=C/C=C/C=C/CC/C=C/C=C/[C@H](C)[C@@H](O)[C@@H](C)[C@H](C)OC(=O)CC(O)CC(O)CC(O)CCC(O)C(O)C[C@]3(O)CC(O)C(C(=O)O)C(C2)O3)C(O)C(N)C1O` (stereo not given in full) [Nystatine], for which the growth yield by setting is: (40 h) 97.4 ± 5.6%; (72 h) 107.3 ± 0.94%.

Turning to `Oc1cc(Cl)ccc1Oc1ccc(Cl)cc1Cl` [Triclosan], the growth yield by setting is: (40 h) 6.99 ± 4.1%; (72 h) 3.25 ± 0.1%.

Regarding `C[C@]12C/C(=C/O)C(=O)C[C@@H]1CC[C@@H]1[C@@H]2CC[C@@]2(C)[C@H]1CC[C@]2(C)O` [Oxymetholone], the growth yield is, setting by setting: (40 h) 96.9 ± 9.2%; (72 h) 91.5 ± 4.8%.

Take `CNCC(O)c1ccc(O)cc1` (racemic) [(+,-)-Synephrine]: the growth yield amounted to 105 ± 4.3% (40 h) and 100 ± 2.3% (72 h).

As for `NCC(CC(=O)O)c1ccc(Cl)cc1` (racemic) [Baclofen (R,S)], the growth yield (40 h) was found to be 105 ± 4.1% and the growth yield (72 h) was found to be 105 ± 4.7%.

As for `C=CCC1(CC(C)C)C(=O)NC(=O)NC1=O` [Butalbital], the growth yield is, setting by setting: (40 h) 98.2%; (72 h) 96.5%.

Regarding `CN[C@@H]1[C@@H](O)[C@@H](O[C@@H]2[C@@H](O)[C@H](O[C@H]3O[C@H](CN)CC[C@H]3N)[C@@H](N)C[C@H]2N)OC[C@]1(C)O.CN[C@@H]1[C@@H](O)[C@@H](O[C@@H]2[C@@H](O)[C@H](O[C@H]3O[C@H]([C@@H](C)N)CC[C@H]3N)[C@@H](N)C[C@H]2N)OC[C@]1(C)O.CN[C@@H]1[C@@H](O)[C@@H](O[C@@H]2[C@@H](O)[C@H](O[C@H]3O[C@H]([C@@H](C)NC)CC[C@H]3N)[C@@H](N)C[C@H]2N)OC[C@]1(C)O` [Gentamicine sulfate], the growth yield (40 h) came out at 101% and the growth yield (72 h) came out at 97.3%.

Take `CCNCC(O)c1cccc(O)c1` (stereo not given) [Etilefrine hydrochloride]: the growth yield reads like this: (40 h) 105 ± 3%; (72 h) 103.1 ± 0.94%.
